Columns and labels:
[1] = biological target: 60 kDa heat shock protein, mitochondrial (UniProt P10809); assay: cross-link between two proteins; cross-linking mass spectrometry
ADP/ATP translocase 3 = ADP/ATP translocase 3 (UniProt P12236); assay: cross-link between two proteins; co-fractionation; cross-linking mass spectrometry
Sequence of ADP/ATP translocase 3 (P12236 whole entry): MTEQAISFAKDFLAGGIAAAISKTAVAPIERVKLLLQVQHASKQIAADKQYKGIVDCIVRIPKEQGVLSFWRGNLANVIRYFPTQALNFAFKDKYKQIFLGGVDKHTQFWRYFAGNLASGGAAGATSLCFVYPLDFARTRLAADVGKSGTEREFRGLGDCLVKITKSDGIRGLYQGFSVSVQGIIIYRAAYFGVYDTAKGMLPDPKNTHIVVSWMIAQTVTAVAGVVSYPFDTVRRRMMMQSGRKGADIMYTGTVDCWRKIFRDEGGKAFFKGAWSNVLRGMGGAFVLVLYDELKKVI

For Putative GTP-binding protein 6, O43824, the “listed as a hit” value [1] was “yes”.
With ADP/ATP translocase 2, P05141 the “listed as a hit” value (ADP/ATP translocase 3) was “yes”.

From publication PMC10313818
